Consider ten sequences from PMC8384837, “Expanding the binding specificity for RNA recognition by a PUF domain”.

What all share (assay): yeast three-hybrid, YBZ-1, SC-Leu-His + 0.5 mM 3-AT, 4 days
Common to all, as to details: tags: N-Gal4 AD-HA kept; label: inside an RPR1-promoter hybrid RNA with tandem MS2 sites; ssRNA

The target in assay [1] is PUM1 PUF domain R7-LWG (Homo sapiens, UniProt Q14671 828-1176, S1079L;N1080W;E1083G). The gist of the method: (§1)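 The interaction score is the logarithmic change in variant frequency from input to selection. It uses log2, with a pseudocount of 1 for absent variants, and frequencies came from PCR-amplified, Illumina-sequenced repeat regions. The libraries were Pumilio-1 PUF domains randomized at the three base-contacting residues per repeat, co-expressed with matching RNA elements in strain YBZ-1 (LexA–MS2 coat fusion, HIS3 reporter). Plating lasted four days on SC-Leu (input) or SC-Leu-His + 0.5 mM 3-AT (selection).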

Assay [2] addresses PUM1 PUF domain R7-KWR (Homo sapiens, UniProt Q14671 828-1176, S1079K;N1080W;E1083R). The gist of the method:
as §1

Assay [3] has as its target PUM1 PUF domain R5-QCH (Homo sapiens, UniProt Q14671 828-1176, C1007Q;R1008C;Q1011H). The procedure, abridged: as §1
Assay [4] concerns the target PUM1 PUF domain R4-TPC (Homo sapiens, UniProt Q14671 828-1176, N971T;H972P;Q975C). The gist of the method: as §1
Assay [5] addresses PUM1 PUF domain R2-RRG (Homo sapiens, UniProt Q14671 828-1176, N899R;Y900R;Q903G). The procedure, abridged: as §1
For assay [6], the target named is PUM1 PUF domain R5-RFM (Homo sapiens, UniProt Q14671 828-1176, C1007R;R1008F;Q1011M). The gist of the method:
as §1

Assay [7] deals with PUM1 PUF domain R5-KCV (Homo sapiens, UniProt Q14671 828-1176, C1007K;R1008C;Q1011V). The procedure, abridged: as §1
Assay [8] concerns the target PUM1 PUF domain R3-TRG (Homo sapiens, UniProt Q14671 828-1176, C935T;Q939G). The procedure, abridged: as §1
The target in assay [9] is T1, PUM1 PUF domain R6-VYQ (Homo sapiens, UniProt Q14671 828-1176, N1043V).
T1 sequence: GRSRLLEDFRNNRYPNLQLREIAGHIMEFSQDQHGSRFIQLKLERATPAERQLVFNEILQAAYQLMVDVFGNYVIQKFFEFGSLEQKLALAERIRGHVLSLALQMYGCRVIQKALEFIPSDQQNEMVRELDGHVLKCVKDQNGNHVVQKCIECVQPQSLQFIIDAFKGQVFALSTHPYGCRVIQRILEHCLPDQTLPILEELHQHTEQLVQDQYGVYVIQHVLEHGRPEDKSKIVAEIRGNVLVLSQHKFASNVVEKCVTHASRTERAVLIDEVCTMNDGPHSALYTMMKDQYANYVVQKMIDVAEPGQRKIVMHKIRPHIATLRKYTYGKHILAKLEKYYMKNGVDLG
The gist of the method: as §1

Assay [10] concerns the target PUM1 PUF domain R5-KRW (Homo sapiens, UniProt Q14671 828-1176, C1007K;Q1011W). The gist of the method: as §1

With “GGCUAGAACUAGUGGAUCCCCCGGCGCCCGGCGGCUCGAGCCCGGGUAAGUCUAAAUAGUCUGCAUGCCGCCGGGCGCCAUGCCUGCAGGUCGACUCUAGAAAACAUG”, the binding signal in assay [1] was 2.65 log2 enrichment (interaction score); in assay [2] it was 5.09 log2 enrichment (interaction score).
Regarding “GGCUAGAACUAGUGGAUCCCCCGGCGCCCGGCGGCUCGAGCCCGGGUAAGUGUGAAUAGUCUGCAUGCCGCCGGGCGCCAUGCCUGCAGGUCGACUCUAGAAAACAUG”, the binding signal in assay [3] is 3.31 log2 enrichment (interaction score).
For the sequence “GGCUAGAACUAGUGGAUCCCCCGGCGCCCGGCGGCUCGAGCCCGGGUAAGUGUACAUAGUCUGCAUGCCGCCGGGCGCCAUGCCUGCAGGUCGACUCUAGAAAACAUG”, the binding signal in assay [4] is 5.9 log2 enrichment (interaction score).
On to “GGCUAGAACUAGUGGAUCCCCCGGCGCCCGGCGGCUCGAGCCCGGGUAAGUUUAAAUAGUCUGCAUGCCGCCGGGCGCCAUGCCUGCAGGUCGACUCUAGAAAACAUG”, for which the binding signal in [1] is 5.68 log2 enrichment (interaction score).
Take “GGCUAGAACUAGUGGAUCCCCCGGCGCCCGGCGGCUCGAGCCCGGGUAAGUGUAAAGAGUCUGCAUGCCGCCGGGCGCCAUGCCUGCAGGUCGACUCUAGAAAACAUG”: the binding signal in [5] is 2.19 log2 enrichment (interaction score).
Consider “GGCUAGAACUAGUGGAUCCCCCGGCGCCCGGCGGCUCGAGCCCGGGUAAGUGUUAAUAGUCUGCAUGCCGCCGGGCGCCAUGCCUGCAGGUCGACUCUAGAAAACAUG”, for which the binding signal is 4.36 log2 enrichment (interaction score) in [6] and 1.51 log2 enrichment (interaction score) in assay [7].
Turning to “GGCUAGAACUAGUGGAUCCCCCGGCGCCCGGCGGCUCGAGCCCGGGUAAGUGUAUAUAGUCUGCAUGCCGCCGGGCGCCAUGCCUGCAGGUCGACUCUAGAAAACAUG”, the binding signal in assay [4] was 5.59 log2 enrichment (interaction score).
As for “GGCUAGAACUAGUGGAUCCCCCGGCGCCCGGCGGCUCGAGCCCGGGUAAGUGUAAAUAGUCUGCAUGCCGCCGGGCGCCAUGCCUGCAGGUCGACUCUAGAAAACAUG”, the binding signal was 3.15 log2 enrichment (interaction score) in [8], 4.06 log2 enrichment (interaction score) in assay [9], 4.17 log2 enrichment (interaction score) in [4] and 1.2 log2 enrichment (interaction score) in assay [6].
Take “GGCUAGAACUAGUGGAUCCCCCGGCGCCCGGCGGCUCGAGCCCGGGUAAGUGUCAAUAGUCUGCAUGCCGCCGGGCGCCAUGCCUGCAGGUCGACUCUAGAAAACAUG”: the binding signal was 2.58 log2 enrichment (interaction score) in [10] and 2.63 log2 enrichment (interaction score) in assay [7].
On to “GGCUAGAACUAGUGGAUCCCCCGGCGCCCGGCGGCUCGAGCCCGGGUAAGUAUAAAUAGUCUGCAUGCCGCCGGGCGCCAUGCCUGCAGGUCGACUCUAGAAAACAUG”, for which the binding signal in assay [2] is 2.7 log2 enrichment (interaction score).
